Assay results as given in PubChem BioAssay AID1159580 (chemical genetic matrix, 2015).
“And” between values parts separate entries of the source, which are not always exact repeats. Equal entries are not always repeated. In all, about 5,500 compounds went through this assay and about 2,000 (36%) were called active. About 18% were inconclusive and are not listed. Cut-off read from the data, not from the text of the source: active = normalized growth mostly below about 0.91 (no sharp cut-off); inconclusive = no clear call, values can overlap the other calls; inactive = mostly above about 0.92. The list shows a part of the results.

Experiment: chemical genetic growth profiling, strain panel (AID 1159580);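 note: tested at 20 µM; growth read once vehicle control cultures reached saturation at 30 °C; 1 = growth at the plate median or of vehicle wells; lower values mean less growth of the strain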
Conditions: S. cerevisiae deletion strains, growth OD

Measured: normalized growth

CNCc1ccccc1
inactive: locus YAL013W, strain DEP1, stronger effect = lower value 0.994 | locus YAL021C, strain ccr4, stronger effect = lower value 1.01 | locus YAL026C, strain drs2, stronger effect = lower value 1.02 | locus YAL030W, strain snc1, stronger effect = lower value 1.02 | locus YBL061C, strain skt5, stronger effect = lower value 1.03 | locus YBR009C, strain hhf1, stronger effect = lower value 1.02 | locus YBR021W, strain FUR4, stronger effect = lower value 1.03 | locus YBR023C, strain chs3, stronger effect = lower value 1.03 | locus YBR171W, strain sec66, stronger effect = lower value 1.03 | locus YBR229C, strain ROT2, stronger effect = lower value 0.965 | locus YBR231C, strain swc5, stronger effect = lower value 1.01 | locus YBR279W, strain paf1, stronger effect = lower value 1.02 | locus YCL011C, strain gbp2, stronger effect = lower value 1.02 | locus YCL016C, strain dcc1, stronger effect = lower value 1.02 | locus YCL029C, strain bik1, stronger effect = lower value 0.984 | locus YCL061C, strain MRC1, stronger effect = lower value 1.01 | locus YCL069W, strain vba3, stronger effect = lower value 1.02 | locus YCR088W, strain abp1, stronger effect = lower value 1.03 | locus YDL005C, strain med2, stronger effect = lower value 1.02 | locus YDL035C, strain GPR1, stronger effect = lower value 1 | locus YDL040C, strain nat1, stronger effect = lower value 1 | locus YDL074C, strain BRE1, stronger effect = lower value 1.05 | locus YDL101C, strain DUN1, stronger effect = lower value 0.982 | locus YDL134C, strain PPH21, stronger effect = lower value 0.992 | locus YDL185W, strain tfp1, stronger effect = lower value 0.987 | locus YDL192W, strain arf1, stronger effect = lower value 0.997 | locus YDR001C, strain nth1, stronger effect = lower value 1.02 | locus YDR069C, strain doa4, stronger effect = lower value 1.01 | locus YDR101C, strain arx1, stronger effect = lower value 1.05 | locus YDR137W, strain rgp1, stronger effect = lower value 1.04 | locus YDR159W, strain sac3, stronger effect = lower value 1.05 | locus YDR162C, strain NBP2, stronger effect = lower value 0.957 | locus YDR195W, strain ref2 0.999 | locus YDR297W, strain sur2, stronger effect = lower value 1.02 | locus YDR318W, strain mcm21, stronger effect = lower value 0.965 | locus YDR334W, strain swr1, stronger effect = lower value 1.03 | locus YDR335W, strain msn5, stronger effect = lower value 1.02 | locus YDR388W, stronger effect = lower value 1.01 | locus YDR392W, strain spt3, stronger effect = lower value 1.01 | locus YDR502C, strain sam2, stronger effect = lower value 1 | locus YEL003W, strain gim4, stronger effect = lower value 1.02 | locus YEL037C, strain rad23, stronger effect = lower value 1.02 | locus YEL061C, strain CIN8 (second series), stronger effect = lower value 1.03 | locus YEL061C, strain CIN8, stronger effect = lower value 0.996 | locus YER015W, strain faa2, stronger effect = lower value 1.01 | locus YER016W, strain bim1, stronger effect = lower value 1.02 | locus YER110C, stronger effect = lower value 0.99 | locus YER111C, strain swi4, stronger effect = lower value 1.02 | locus YER155C, strain BEM2 (second series), stronger effect = lower value 1.02 | locus YER155C, strain BEM2, stronger effect = lower value 0.987 | locus YER167W, strain BCK2, stronger effect = lower value 0.988 | locus YFR010W, strain ubp6, stronger effect = lower value 1.04 | locus YGL078C, strain dbp3, stronger effect = lower value 0.999 | locus YGL086W, strain mad1, stronger effect = lower value 1.06 | locus YGL167C, strain pmr1, stronger effect = lower value 1.03 | locus YGL173C, strain kem1, stronger effect = lower value 1.03 | locus YGL227W, strain vid30, stronger effect = lower value 1.03 | locus YGL240W, strain doc1, stronger effect = lower value 1.01 | locus YGL248W, strain PDE1, stronger effect = lower value 0.984 | locus YGL253W, strain hxk2, stronger effect = lower value 1.03 | locus YGR078C, strain PAC10, stronger effect = lower value 0.981 | locus YGR135W, strain pre9, stronger effect = lower value 0.972 | locus YGR229C, strain SMI1, stronger effect = lower value 0.986 | locus YGR252W, strain gcn5, stronger effect = lower value 0.908 | locus YHR013C, strain ard1, stronger effect = lower value 1.03 | locus YHR027C, strain rpn1, stronger effect = lower value 1.04 | locus YHR030C, strain SLT2, stronger effect = lower value 1.01 and 0.986 | locus YHR079C, strain IRE1 (second series), stronger effect = lower value 0.989 | locus YHR079C, strain IRE1, stronger effect = lower value 0.975 | locus YHR094C, strain hxt1, stronger effect = lower value 0.978 | locus YHR129C, strain ARP1, stronger effect = lower value 1 | locus YHR142W, strain chs7, stronger effect = lower value 1.05 | locus YHR200W, strain rpn10, stronger effect = lower value 0.999 | locus YIL066C, strain RNR3, stronger effect = lower value 0.992 | locus YIL073C, strain SPO22, stronger effect = lower value 1.01 | locus YIL125W, strain kgd1, stronger effect = lower value 1 | locus YIR030C, strain dcg1, stronger effect = lower value 0.99 | locus YJL092W, strain hpr5, stronger effect = lower value 1.02 | locus YJL095W, strain BCK1 (second series), stronger effect = lower value 1.02 | locus YJL095W, strain BCK1, stronger effect = lower value 0.95 and 0.974 | locus YJL115W, strain asf1, stronger effect = lower value 1.03 | locus YJL129C, strain trk1, stronger effect = lower value 1.05 | locus YJL134W, strain LCB3, stronger effect = lower value 0.996 | locus YJL154C, strain vps35, stronger effect = lower value 1.03 | locus YJL164C, strain tpk1, stronger effect = lower value 1.01 | locus YJL166W, strain qcr8, stronger effect = lower value 1.02 | locus YJL168C, strain set2, stronger effect = lower value 0.991 | locus YJL187C, strain SWE1 (second series), stronger effect = lower value 0.977 | locus YJL187C, strain SWE1, stronger effect = lower value 1.03 | locus YJR043C, strain POL32, stronger effect = lower value 1
